# Assay outcomes from PubChem BioAssay.
# Shown are actives, neighbours in structure and some others; about 27% of the full set was active somewhere.
# CYP2C19 activ: human CYP2C19 activators, primary screen, biochemical, luminescence. Cytochrome P450 2C19 (Homo sapiens), P33261. recombinant CYP2C19, luciferin-H EGE luminescence; active compounds read high; 0 = fully inhibited enzyme, 1 = untreated enzyme. activation factor at 5 µM. 96,000 tested, under 10 active. AID 1025, 2008;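 active = activation factor of at least 2 at 5 µM in the primary screen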;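 also: 0 = wells with 2.5 mM tranylcypromine and 1 = vehicle-only wells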
# Target sequence (P33261 whole entry, looked up): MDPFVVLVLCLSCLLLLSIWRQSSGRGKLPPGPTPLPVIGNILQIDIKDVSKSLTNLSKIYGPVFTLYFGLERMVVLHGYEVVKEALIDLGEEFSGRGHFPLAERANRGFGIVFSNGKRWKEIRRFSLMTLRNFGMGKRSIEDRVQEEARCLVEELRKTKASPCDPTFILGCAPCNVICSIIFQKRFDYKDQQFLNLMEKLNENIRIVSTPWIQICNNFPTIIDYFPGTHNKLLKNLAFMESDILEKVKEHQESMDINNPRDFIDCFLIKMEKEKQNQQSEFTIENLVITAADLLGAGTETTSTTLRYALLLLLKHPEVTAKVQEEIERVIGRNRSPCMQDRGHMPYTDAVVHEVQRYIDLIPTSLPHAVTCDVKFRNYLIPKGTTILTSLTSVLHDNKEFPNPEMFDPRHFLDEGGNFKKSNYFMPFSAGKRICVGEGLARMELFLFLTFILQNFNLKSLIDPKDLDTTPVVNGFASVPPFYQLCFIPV
# CYP2C19 inh: blockers of cytochrome P450 2C19 activity – biochemical, luminescence, ADME assay, primary screen | P33261 | CYP2C19 Supersomes, luciferin-H EGE luminescence, 30 min | inhibition, % at 5 µM | actives 21% (n = 96,000);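 active = CYP2C19 inhibition above a set limit at 5 µM in the primary screen, cut at about 50% in these data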;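 also: plate controls were negative control wells for no effect and 2.5 mM tranylcypromine positive control for full effect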
# CYP2C9 inh: blockers of cytochrome P450 2C9 activity – biochemical, luminescence, ADME assay, primary screen; inhibition, % at 5 µM; actives 20% (n = 96,000); CYP2C9 Supersomes, luciferin-H conversion;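 active = blocking of liver enzyme CYP2C9 beyond about 50% at 5 µM, limit read from the data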
# CYP2C9 act: human CYP2C9 activators, primary screen, biochemical, luminescence; Cytochrome P450 2C9 (Homo sapiens), P11712; recombinant CYP2C9, luciferin-H conversion; active compounds read high; factor 1 = untreated enzyme, 0 = blocked; activation factor at 5 µM; actives 1.4% (n = 96,000); AID 1024, 2008;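 active = activation factor of 2 or more for CYP2C9 at a 5 µM dose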;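 also: 0 = sulfaphenazole-blocked wells and 1 = vehicle-only wells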
# Cav3 T inh: Cav3.2 calcium influx blockers – cell-based, Fluo-4 calcium fluorescence, FDSS, MLSMR library, primary screen; actives 4% (n = 100,000); AID 449739, 2010; Cav3.2-expressing cells; active compounds read low; B-score at 10 µM;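 active = single-dose well whose peak fluorescence ratio is a statistical outlier from its plate by either plate-standardised score or position-corrected B-score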
# Active calls of the source: *; . = no result given.
SMILES,CYP2C19 activ,CYP2C19 inh,CYP2C9 inh,CYP2C9 act,Cav3 T inh
C1CCC(C(CC2CCCCN2)C2CCCCC2)CC1 (centres undefined),.,.,.,.,-1.7
COc1cccc(-c2nn(C)c3sc(C(=O)NCc4ccc(C)cc4)cc23)c1,0.7,26,54*,0.5,-2
C=CCNC(=O)C12CC3(C)CC(C)(CC(C)(C3)C1)C2,0.5,54*,10,0.9,-0.11
COc1ccc2[nH]c(=O)c(CN(C(=O)c3ccncc3)C(C)C)cc2c1,0.7,29,50*,0.5,-0.27
CCOC(=O)Cn1c(C(=O)OCC)cc2sccc21,0.7,35,41,0.6,-0.43
CSc1ccccc1NS(=O)(=O)c1ccccc1,0.1,87*,-360,4.6*,0.36
CCN1CCN(C(c2ccccc2OC)c2nnnn2C2CCCCC2)CC1 (centres undefined),1.2,-17,-14,1.1,0.71
CCCN(CCO)Cc1ccc2ccccc2c1,0.5,52*,4,1,0.33
O=C(CN1CCN(c2ncccn2)CC1)Nc1ccccc1-n1cccc1,0.1,95*,79*,0.2,-0.33
CN(Cc1ccccc1)c1nc(N)c([N+](=O)[O-])c(Nc2cccc(F)c2)n1,0.6,38,79*,0.2,-0.51
Cc1ccc2c(CSc3nnc(C4CC4)n3N)cc(=O)oc2c1C,0.6,44,0,1,.
Cc1ccccc1NC(=O)C1CCCN(S(=O)(=O)c2cccc3cccnc23)C1 (centres undefined),0.9,11,-45,1.5,1.3
Cc1ccc(C(=O)CSc2nnc(COc3cc(C)cc(C)c3)o2)cc1,0.9,7,26,0.7,0.88
COc1cc(C(=O)N2CCC(c3nc(-c4cccnc4)no3)CC2)cc(OC)c1OC,1.1,-12,-7,1.1,-0.2
CC(=O)c1ccc(S(=O)c2ccccc2)cc1 (centres undefined),0.6,43,-11,1.1,-0.19
Cc1c(C(=O)NCCc2ccccc2)oc2ccc(S(=O)(=O)N3CCOCC3)cc12,0.7,27,45,0.6,0.26
CCOC(=O)COc1c(C=O)cc(Br)cc1OC,0.4,56*,-98,2*,0.52
CN(C(=O)c1ccc(Cl)cc1)C1=CCCCC1CCC#N (centres undefined),0.4,64*,15,0.8,.
CCOC(=O)C1=C(C)NC(=O)NC1c1cn(-c2ccccc2)nc1-c1cccs1 (centres undefined),0.4,56*,80*,0.2,-0.99
O=C(Cn1cnc2c(nnn2Cc2ccc(Cl)cc2)c1=O)N1CCCc2ccccc21,.,.,.,.,0.16
S=C(Nc1ccccc1)c1ccccn1,1,2,2,1,-1.3
COc1cc(-c2nn3c(-c4ccccc4)nnc3s2)cc(OC)c1OC,0.3,74*,72*,0.3,1.8
O=C1c2ccccc2C(=O)N1CC(O)CN1CCOCC1 (centres undefined),.,.,.,.,0.89
CCOC(=O)c1cc(OC(=O)c2ccccc2)n(-c2ccccc2)n1,0.7,27,3,1,-0.082
O=C(CSc1nc2ccccc2c(=O)n1Cc1ccco1)NCc1ccco1,.,.,.,.,-0.39
SMILES,CYP2C19 activ,CYP2C19 inh,CYP2C9 inh,CYP2C9 act,Cav3 T inh
Cn1c(=O)cc(SCC(=O)N2CCN(c3ccccc3)CC2)c2ccccc21,0.5,51*,-43,1.4,0.84
CC(C)C(C)(C#N)NC(=O)CSc1nnc(C(F)(F)F)n1C (centres undefined),1,4,5,0.9,.
NC(=O)c1c(NC(NC(=O)c2ccco2)(C(F)(F)F)C(F)(F)F)sc2c1CCCC2,0.8,20,21,0.8,-0.052
CCOC(=O)c1c(C2CCN(C(=O)OCC)CC2)nc2ccccn12,0.7,34,72*,0.3,0.95
CC1(C)[C@@H](O)CC[C@]2(C)C3C(O)C=C4[C@H]5C[C@@](C)(C(=O)O)CC[C@]5(C)CC[C@]4(C)[C@]3(C)CC[C@@H]12 (some centres undefined),.,.,.,.,-1.6
N#CCC1c2ccccc2CCN1C(=O)Nc1ccc(Cl)cc1 (centres undefined),0.5,55*,34,0.7,-2.7
O=C(c1cc2sccc2n1Cc1ccccc1)N1CCc2ccccc21,0.9,13,63*,0.4,-1.6
CCOc1ccc(-c2nc(CSc3nncs3)cs2)cc1OC,0.5,53*,7,0.9,0.03
COC(=O)/C(=C/Nc1cccc2ccccc12)[N+](=O)[O-],0.4,55*,13,0.9,-1.2
N#C/C(=C/c1ccc(N2CCOCC2)o1)c1nc2ccccc2[nH]1,.,.,.,.,-10*
Cc1ccc(OCC(=O)Nc2nnn(C)n2)c(C)c1,1,0,-13,1.1,0.32
COc1cccc(/C=N/n2c(SC)nnc2-c2ccccc2)c1O,0.7,26,54*,0.5,-1.3
CC(NS(=O)(=O)c1ccccc1)C1COc2ccccc2O1 (centres undefined),0.5,54*,11,0.9,-0.63
O=C(O)c1ccc(C2CCCCC2)cn1,0.8,16,4,1,0.22
COc1ccccc1[C@@H]1C(c2cccc(C)c2)=NN(c2ccccc2)[C@H]1C(=O)N1CCOC1=O,.,.,.,.,-0.33
CC(=O)NC1(c2nnnn2CCOC(=O)Nc2ccc(Cl)cc2)CCCCC1,0.1,95*,71*,0.3,0.31
O=Cc1cn(CC(=O)N2CCCc3ccccc32)c2ccccc12,.,.,.,.,0.89
N=c1c2c(-c3ccccc3)c(-c3ccccc3)oc2ncn1CCN1CCOCC1,0.6,40,42,0.6,0.52
Cn1c(SCc2ccccc2Cl)nnc1-c1cnccn1,0.2,77*,9,0.9,0.76
O=C(CSCc1cnn(-c2ccccc2)c1-n1cccc1)NCc1ccc2c(c1)OCO2,.,.,.,.,-7.7*
COc1ccc(CCNc2nnc(Sc3nnnn3-c3ccccc3)s2)cc1OC,0.3,73*,8,0.9,0.96
Nc1c(NCc2ccccc2)c2ccccc2oc1=O,0,97*,73*,0.3,-1.8
